Structures are written as SMILES. The source holds several records for some structures; these can differ, active in one and inactive in another. Active and inactive are the calls of the source. Rule for the calls: active = hit-call score of the fitted dose curve at least 0.9, where 1 is the maximum; inactive = score below 0.9.

Read-out in experiment [1]: TIMP metallopeptidase inhibitor 1 (TIMP1), TIMP1 (gene 7076)
Briefly: BSK_hDFCGF_TIMP1: BioMAP Diversity Plus: hDFCGF Assay for TIMP metallopeptidase inhibitor 1 (TIMP1) Biomarker Activity (AID 2283062). The note with it: primary human foreskin fibroblasts; actives raise or lower the signal. In short, it runs like this:
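Bidirectional curve fitting against DMSO baseline yielded this endpoint, based on ELISA detection of TIMP-1 in primary human foreskin fibroblasts exposed to compound for 24 h.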

Read-out in experiment [2]: Monokine induced gamma interferon (MIG), CXCL9 (gene 4283)
The experiment is described as follows: BSK_hDFCGF_MIG: BioMAP Diversity Plus: hDFCGF Assay for Monokine induced gamma interferon (MIG) Biomarker Activity (AID 2283063). The note with it: primary human foreskin fibroblasts; actives raise or lower the signal. In short, it runs like this: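 Endpoint derived by bidirectional fitting relative to DMSO; MIG quantified via ELISA in primary human foreskin fibroblasts harvested 24 h after dosing.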

Read-out in experiment [3]: Matrix Metallopeptidase 1 (MMP1), MMP1 (gene 4312)
The experiment is described as follows: BSK_hDFCGF_MMP1: BioMAP Diversity Plus: hDFCGF Assay for Matrix Metallopeptidase 1 (MMP1) Biomarker Activity (AID 2283064). As to conditions: primary human foreskin fibroblasts; actives raise or lower the signal. In short, it runs like this:
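Primary human foreskin fibroblasts exposed to chemicals for 24 h; MMP1 measured by ELISA. Cytotoxicity tracked by SRB staining in parallel cultures; bidirectional fit relative to DMSO.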

Read-out in experiment [4]: Vascular cell adhesion molecule 1 (VCAM1), VCAM1 (gene 7412)
The experiment is described as follows: BSK_hDFCGF_VCAM1: BioMAP Diversity Plus: hDFCGF Assay for Vascular cell adhesion molecule 1 (VCAM1) Biomarker Activity (AID 2283065). As to conditions: primary human foreskin fibroblasts; actives raise or lower the signal. In short, it runs like this: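 Measured after 24 h chemical treatment of primary human skin fibroblasts, VCAM-1 was detected by ELISA and concentration-response analysed in both directions versus DMSO vehicle.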

Read-out in experiment [5]: Plasminogen activator inhibitor-1 (PAI1), SERPINE1 (gene 5054)
The experiment is described as follows: BSK_hDFCGF_PAI1: BioMAP Diversity Plus: hDFCGF Assay for Plasminogen activator inhibitor-1 (PAI1) Biomarker Activity (AID 2283066). The note with it: primary human foreskin fibroblasts; actives raise or lower the signal. In short, it runs like this: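 PAI-1 levels, determined by ELISA, served as the endpoint in human foreskin fibroblast cultures exposed to compound for 24 h, with DMSO as baseline.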

Read-out in experiment [6]: Intercellular Adhesion Molecule 1 (ICAM1), ICAM1 (gene 3383)
Briefly: BSK_KF3CT_ICAM1: BioMAP Diversity Plus: KF3CT Assay for Intercellular Adhesion Molecule 1 (ICAM1) Biomarker Activity (AID 2283067). The note with it: primary human keratinocytes with fibroblasts; actives raise or lower the signal. In short, it runs like this:
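Bidirectional curve fitting against a DMSO baseline was applied to ICAM-1 ELISA signal from primary human skin co-cultures harvested 24 h after treatment, with SRB staining of parallel wells for overt cytotoxicity.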

Read-out in experiment [7]: Interferon-gamma inducible Protein 10 (IP10), CXCL10 (gene 3627)
The experiment is described as follows: BSK_KF3CT_IP10: BioMAP Diversity Plus: KF3CT Assay for Interferon-gamma inducible Protein 10 (IP10) Biomarker Activity (AID 2283068). The note with it: primary human keratinocytes with fibroblasts; actives raise or lower the signal. In short, it runs like this: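 ELISA read-out of IP-10 after 24 h chemical dosing of human skin primary co-culture (keratinocytes, foreskin fibroblasts). Gain or loss of signal relative to DMSO, bidirectional curve fit.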

A short description of experiment [8]: BSK_KF3CT_SRB: Viability Assessment in the BioMAP Diversity Plus: KF3CT Assay (AID 2283069).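 Note: total protein by sulforhodamine B staining as a cytotoxicity measure; read 24 h after compound addition; fitted for both signal gain and loss against DMSO baseline.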 The note with it: primary human keratinocytes with fibroblasts. In short, it runs like this:
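Human keratinocyte and foreskin fibroblast co-culture exposed to chemical for 24 h. Total protein measured in parallel cultures by 0.1% sulforhodamine B staining after 10% TCA fixation, read at 560 nm; bidirectional fit relative to DMSO.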

Read-out in experiment [9]: Interleukin-1 alpha (IL1a), IL1A (gene 3552)
Briefly: BSK_KF3CT_IL1a: BioMAP Diversity Plus: KF3CT Assay for Interleukin-1 alpha (IL1a) Biomarker Activity (AID 2283070). As to conditions: primary human keratinocytes with fibroblasts; actives raise or lower the signal. In short, it runs like this:
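Primary human keratinocyte plus foreskin fibroblast co-culture, dosed and measured at 24 h in 96-well plates. IL-1a level quantified by ELISA; bidirectional fit relative to DMSO.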

Read-out in experiment [10]: TIMP metallopeptidase inhibitor 2 (TIMP2), TIMP2 (gene 7077)
Briefly: BSK_KF3CT_TIMP2: BioMAP Diversity Plus: KF3CT Assay for TIMP metallopeptidase inhibitor 2 (TIMP2) Biomarker Activity (AID 2283071). As to conditions: primary human keratinocytes with fibroblasts; actives raise or lower the signal. In short, it runs like this: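 Keratinocyte–fibroblast co-culture, 24 h exposure; TIMP-2 ELISA, DMSO-normalised bidirectional fit. Parallel SRB (0.1%, TCA-fixed, 560 nm) total-protein staining gauges cytotoxicity.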

Read-out in experiment [11]: C-C motif chemokine 2 (Homo sapiens) (UniProt P13500)
Briefly: BSK_KF3CT_MCP1: BioMAP Diversity Plus: KF3CT Assay for Monocyte Chemoattractant Protein 1 (MCP1/CCL2) Biomarker Activity (AID 2283073). As to conditions: primary human keratinocytes with fibroblasts; actives raise or lower the signal. In short, it runs like this: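 Biomarker MCP-1 is measured by ELISA in primary human keratinocytes co-cultured with foreskin fibroblasts, 24 h after chemical treatment; DMSO serves as the negative control and activity baseline.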

Read-out in experiment [12]: Matrix Metallopeptidase 9 (MMP9), MMP9 (gene 4318)
Briefly: BSK_KF3CT_MMP9: BioMAP Diversity Plus: KF3CT Assay for Matrix Metallopeptidase 9 (MMP9) Biomarker Activity (AID 2283074). The note with it: primary human keratinocytes with fibroblasts; actives raise or lower the signal. In short, it runs like this:
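Human keratinocyte and foreskin fibroblast co-culture exposed to chemicals for 24 h; MMP9 biomarker measured by ELISA, bidirectional fitting relative to DMSO; cytotoxicity tracked by SRB total protein staining in parallel cultures.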

Read-out in experiment [13]: urokinase plasminogen activator (uPA), PLAU (gene 5328)
Briefly: BSK_KF3CT_uPA: BioMAP Diversity Plus: KF3CT Assay for urokinase plasminogen activator (uPA) Biomarker Activity (AID 2283075). As to conditions: primary human keratinocytes with fibroblasts; actives raise or lower the signal. In short, it runs like this: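 Primary human keratinocyte/foreskin fibroblast co-culture exposed to chemical; uPA measured by ELISA at 24 h. Bidirectional fit versus DMSO, with parallel SRB total-protein staining for cytotoxicity.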

Read-out in the next experiment: CD40, CD40 (gene 958)
Briefly: BSK_LPS_CD40: BioMAP Diversity Plus: LPS Assay for CD40 Biomarker Activity (AID 2283076). As to conditions: primary human HUVEC with PBMC; actives raise or lower the signal. In short, it runs like this: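 Using a multiplexed primary human co-culture (umbilical vein endothelium plus PBMC), CD40 was read by ELISA 24 h after dosing, with cytotoxicity tracked by sulforhodamine B staining of parallel cultures and activity fitted bidirectionally versus DMSO.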

Read-out in experiment [14]: E-selectin (Homo sapiens) (UniProt P16581)
The experiment is described as follows: BSK_LPS_Eselectin: BioMAP Diversity Plus: LPS Assay for Eselectin Biomarker Activity (AID 2283077). The note with it: primary human HUVEC with PBMC; actives raise or lower the signal. In short, it runs like this: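 Dose chemical onto LPS-driven HUVEC/PBMC co-culture; after 24 h, run ELISA for E-selectin; fit up- and down-going responses relative to DMSO control.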

Read-out in experiment [15]: Interleukin-8 (IL8), CXCL8 (gene 3576)
The experiment is described as follows: BSK_LPS_IL8: BioMAP Diversity Plus: LPS Assay for Interleukin-8 (IL8) Biomarker Activity (AID 2283078). The note with it: primary human HUVEC with PBMC; actives raise or lower the signal. In short, it runs like this: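 In this LPS system, chemical-treated human umbilical vein endothelium/PBMC co-cultures were harvested at 24 h for IL-8 ELISA.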

Experiment [16] can be described thus: BSK_LPS_SRB: Viability Assessment in the BioMAP Diversity Plus: LPS Assay (AID 2283079).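 Note: total protein by sulforhodamine B absorbance as a cytotoxicity measure; measured one day after compound addition; fitted in both directions against DMSO so loss or gain of signal counts.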 The note with it: primary human HUVEC with PBMC. In short, it runs like this: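 Cytotoxicity endpoint in human endothelial–PBMC co-culture: 24 h exposure, then SRB (0.1%) staining, 560 nm read.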
Read-out in experiment [17]: Interleukin-1 alpha (IL1a), IL1A (gene 3552)
The experiment is described as follows: BSK_LPS_IL1a: BioMAP Diversity Plus: LPS Assay for Interleukin-1 alpha (IL1a) Biomarker Activity (AID 2283080). The note with it: primary human HUVEC with PBMC; actives raise or lower the signal. In short, it runs like this: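 Primary human HUVEC and PBMC co-culture stimulated with LPS is dosed and harvested at 24 h. Both increases and decreases in ELISA-measured IL-1a are scored relative to DMSO.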

Read-out in experiment [18]: Monocyte Chemoattractant Protein-1 (MCP1), CCL2 (gene 6347)
The experiment is described as follows: BSK_LPS_MCP1: BioMAP Diversity Plus: LPS Assay for Monocyte Chemoattractant Protein-1 (MCP1) Biomarker Activity (AID 2283081). As to conditions: primary human HUVEC with PBMC; actives raise or lower the signal. In short, it runs like this:
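Values derive from bidirectional fitting against DMSO of ELISA-measured MCP-1 in a human primary endothelial and mononuclear cell co-culture, 24 h after chemical addition under LPS activation.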

Read-out in experiment [19]: Transforming growth factor beta 1 (TGFb1), TGFB1 (gene 7040)
The experiment is described as follows: BSK_KF3CT_TGFb1: BioMAP Diversity Plus: KF3CT Assay for Transforming growth factor beta 1 (TGFb1) Biomarker Activity (AID 2283072). The note with it: primary human keratinocytes with fibroblasts; actives raise or lower the signal. In short, it runs like this: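 Signal changes in either direction, relative to DMSO, define activity here. TGF-b1 is read by ELISA from a human keratinocyte-fibroblast co-culture 24 h post-dose.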

Sequence of E-selectin (Homo sapiens) (P16581 whole entry, looked up): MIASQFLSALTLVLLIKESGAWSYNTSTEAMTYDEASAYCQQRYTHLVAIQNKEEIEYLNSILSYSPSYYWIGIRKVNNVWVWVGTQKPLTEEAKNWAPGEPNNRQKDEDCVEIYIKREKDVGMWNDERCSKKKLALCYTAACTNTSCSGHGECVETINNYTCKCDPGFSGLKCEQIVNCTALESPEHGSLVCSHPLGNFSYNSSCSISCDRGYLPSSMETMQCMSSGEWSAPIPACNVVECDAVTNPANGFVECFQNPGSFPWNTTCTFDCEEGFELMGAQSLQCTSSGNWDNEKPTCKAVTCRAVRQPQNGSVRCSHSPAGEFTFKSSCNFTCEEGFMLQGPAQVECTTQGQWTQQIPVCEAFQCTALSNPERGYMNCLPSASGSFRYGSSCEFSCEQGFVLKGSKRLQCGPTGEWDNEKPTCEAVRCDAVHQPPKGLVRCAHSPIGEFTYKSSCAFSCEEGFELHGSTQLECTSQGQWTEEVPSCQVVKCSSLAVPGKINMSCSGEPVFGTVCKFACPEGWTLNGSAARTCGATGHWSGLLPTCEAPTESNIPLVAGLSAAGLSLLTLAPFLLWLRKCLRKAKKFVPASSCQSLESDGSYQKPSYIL

As a reminder, the AC50 is the concentration giving half of the maximal activity seen. On to `CCOC(=O)[C@H](C)Oc1ccc(Oc2nc3ccc(Cl)cc3o2)cc1`, for which the result in [1], in experiment [2], in experiment [3], in experiment [4], in experiment [5] and in experiment [6] was inactive. For the same compound, the outcome in experiment [8], in experiment [9], in [10], in [11], in [12] and in experiment [13] was inactive. Besides, the outcome with CD40, CD40 (gene 958) is “inactive”; in experiment [14], “inactive”; in experiment [15], “inactive”; in experiment [16], “inactive”; in experiment [17], “inactive”; in experiment [18] it was “inactive”. In [7], the AC50 is 25.3 µM (active).
Take `CC(=O)S[C@@H]1CC2=CC(=O)CC[C@]2(C)[C@H]2CC[C@@]3(C)[C@@H](CC[C@@]34CCC(=O)O4)[C@H]12`: the outcome in experiment [1], in [4], in experiment [6], in experiment [8], in experiment [10] and in experiment [19] was inactive. Further, the outcome in experiment [11], in [12] and in experiment [13] was inactive. Besides, the AC50 in experiment [2] is 31.2 µM (active); in [3] it was 31.3 µM (active); in experiment [5] it was 10.3 µM (active); in [7] it was 33.4 µM (active); in experiment [9], 30.7 µM (active); with CD40, CD40 (gene 958) it was 25 µM (active). Besides, the AC50 in experiment [14] is 22.5 µM (active); in experiment [15], 15.9 µM (active); in experiment [16], 20.9 µM (active); in experiment [17] it was 12.4 µM (active).
On to `COCCO`, for which the outcome in experiment [1], in experiment [2], in experiment [3], in [5], in [6] and in experiment [7] was inactive. In addition, the outcome in [8], in [9], in [10], in experiment [19], in experiment [12] and in [13] was inactive. For the same compound, the outcome was “inactive” with CD40, CD40 (gene 958); “inactive” in experiment [14]; “inactive” in experiment [15]; “inactive” in experiment [16]; “inactive” in [17]; “inactive” in experiment [18]. For the same compound, in [9], the AC50 was 0.8 µM (active).

The values are drawn from PubChem BioAssay (EPA / NIEHS).
